Results filed as inconclusive are left out. Entries that show only a call come without a potency. Active and inactive are the calls of the source. The call rests on the fitted dose curve; in most records, active means well fitted cell-killing curve with a large enough effect; inconclusive means small, poorly fitted or top-dose-only effect; inactive means flat fitted curve, though single readings scatter.

For 40 compounds, Potency results are on record in PubChem BioAssay (NCATS).
Potency means the concentration at half of the fitted maximal effect.

The nature of this test: Quantitative highthroughput screen to assess conditional lethalithy of P12 Ichikawa cells grown in Human Plasma-Like Medium with dialyzed fetal bovine serum (HPLM+ds) (AID 1963879). Further: nearly all actives have a fitted effect of over 35% in size. Particulars: ATP luminescence, 48 h; Potency: viability; series mostly up to 45.8 µM. An excerpt:
Assay Provider: Jason Cantor Ph.D.
Department of Biochemistry
University of Wisconsin-Madison, Madison, WI, USA
Chemical screening studies have identified drug sensitivities across hundreds of cancer cell lines but most putative therapeutics fail to translate. Discovery and development of drug candidates in models that more accurately reflect nutrient levels in human blood is a major challenge. Here we performed high-throughput screens in conventional versus Human Plasma-Like Medium (HPLM) to identify compounds that were "missed" when screening using the artificial culture condition. Sets of conditional anticancer compounds spanned phases of clinical development and included non-oncology drugs were assessed. […] We also traced conditional phenotypes for several chemotherapeutics to availability of HPLM-specific metabolites and confirmed others for compounds whose reported targets are encoded by nonessential genes. Our findings establish generalizable strategies for exploiting conditional lethality in HPLM to reveal therapeutic candidates and mechanisms of action in cancer cells.
Described herein are the results of each viability screens against three cell lines: NOMO1 (an acute myeloid leukemia cell line); P12-Ichikawa (a T-cell acute lymphoblastic leukemia); and SEM (a B-cell ALL). Each assay was screened using 3 different cell culture media: homemade human plasma-Like medium with 10% dialyzed fetal bovine serum (HPLM+ds); RPMI1640 with 10% untreated FBS and 5mM glucose (RPMI+s); and RPMI1640 with 10% dialyzed fetal bovine serum and 5 mM glucose (RPMI+ds).
PROTOCOL TABLE (as described by Inglese J, Shamu CE and Guy RK. 2007)
SEQUENCE No. (e.g., 1, 2, 3, etc.); […] (e.g., Cells, Incubation, Reagent, etc.); VALUE and DESCRIPTION.
1; Cells; 5 uL; white, solid bottom 1536-well Greiner assay plate.
2; Compounds; 23 nL; Kalypsis pin tool (Wako USA) equipped with a 1536-well pin head to transfer to the assay plates.
3; Incubation; 48 hours; 37C incubation.
4; Reagent; 3 uL; CellTiter Glo (Promega).
5; Incubation; 5 min, room temperature
6; Detection; Luminescence, Viewlux PerkinElmer.
NOTES (numbers refer to Sequence numbers above)
1. Briefly, 5 ul of cell reagent was dispensed using a Multidrop Combi Dispenser. The NOMO1 and SEM cells were plated at 500 cells/well and the P12-Ichikawa line at 1000 cells/well.
2. After seeding the cells, 23 nL of MIPE 4.1 library compounds (in DMSO) were added to each plate using a Kalypsys 1536 Pintool dispenser. Bortezomib at final concentration of […] and DMSO were added to each plate as positive and negative controls respectively. For each screen, MIPE 4.1 compounds were added over an eleven-point concentration range […] in 3-fold dilutions.
3. Each plate was covered with a stainless steel gasketed lid to prevent evaporation and incubated for 48 hour at 37C, 95% relative humidity, and 5% CO2.
4-5. Three microliter CellTilter-GloTM luminescent substrate mix (Promega) reagent was added to the assay plate and incubated at room temperature for 5 min.
6. The luminescence signal was measured using a ViewLux (PerkinElmer) multiplate reader with a 2 second exposure time per plate. Data for each compound were normalized as percent viability such that measurements for DMSO and the empty well controls in each plate were defined as 100% and 0%, respectively.
As to `O=C(C=Cc1cccnc1)NCCCCC1CCN(C(=O)c2ccccc2)CC1`, the Potency is 0.003 µM (active).

On to `COc1ccc2cc3[n+](cc2c1OC)CCc1cc2c(cc1-3)OCO2`, for which the Potency is 18.7 µM (active).

Take `CON=C(C(=O)N[C@@H]1C(=O)N2C(C(=O)O)=C(Cn3ccc(=N)n3CCO)CS[C@H]12)c1csc(N)n1`: the Potency result was “inactive”.

For `O=C(O)[C@H](CC(=O)N1C[C@@H]2CCCC[C@H]2C1)Cc1ccccc1`, the Potency result is “inactive”.

Regarding `CCc1ccc(C(=O)Nc2cc(CN3CCN(C)CC3)cc(C(F)(F)F)c2)cc1C#Cc1cnc2ccnn2c1`, the Potency result is “inactive”.

As for `O=C(O)[C@H]1O[C@H](Oc2cc3oc(-c4ccccc4)cc(=O)c3c(O)c2O)[C@H](O)[C@@H](O)[C@H]1O`, the Potency result was “inactive”.

As for `Cc1noc(NS(=O)(=O)c2ccc(N)cc2)c1C`, the Potency entry was “inactive”.

With `C[C@@H](CN1CC(=O)NC(=O)C1)N1CC(=O)NC(=O)C1`, the Potency was 0.372 µM (active).

Turning to `Cc1cnc(Nc2ccc(OCCN3CCCC3)cc2)nc1Nc1cccc(S(=O)(=O)NC(C)(C)C)c1`, the Potency result is “inactive”.

Turning to `O=c1[nH]c(=O)n(C2CCCO2)cc1F` (stereo not given), the Potency entry was “inactive”.

As to `COc1cc2c(cc1OC)C1CC(=O)C(CC(C)C)CN1CC2` (stereo not given), the Potency entry is “inactive”.

Take `O=c1cc(-c2ccc(O)cc2)oc2cc(O)cc(O)c12`: the Potency entry was “inactive”.

For the compound `CCCNC(=O)Nc1ccc(Oc2ncnc3cc(OC)c(OC)cc23)cc1Cl`, the Potency result is “inactive”.

On to `CO[C@H]1C=CO[C@@]2(C)Oc3c(C)c(O)c4c(O)c(c5c(c4c3C2=O)NC2(CCN(CC(C)C)CC2)N=5)=NC(=O)C(C)=CC=C[C@H](C)[C@H](O)[C@@H](C)[C@@H](O)[C@@H](C)[C@H](OC(C)=O)[C@H]1C`, for which the Potency entry is “inactive”.

As to `NCCCC(N)(C(=O)O)C(F)F` (stereo not given), the Potency entry is “inactive”.

As to `COc1cc2nc(-c3ccc(N4CCN(C)CC4)cc3)nc(NCCN3CCOCC3)c2cc1OC`, the Potency is 5.26 µM (active).

For the compound `CC(=O)NC(C)c1ccc(Oc2ccc(OC(C)C)cc2)cc1` (stereo not given), the Potency result was “inactive”.

Regarding `C=C(C)[C@@H]1CC[C@]2(C(=O)O)CC[C@]3(C)[C@H](CC[C@@H]4[C@@]5(C)CC[C@H](O)C(C)(C)[C@@H]5CC[C@]43C)[C@@H]12`, the Potency result is “inactive”.

As to `COc1ccc(C2CNC(=O)C2)cc1OC1CCCC1` (stereo not given), the Potency result is “inactive”.

As to `CC(C)(Sc1cc(C(C)(C)C)c(O)c(C(C)(C)C)c1)Sc1cc(C(C)(C)C)c(O)c(C(C)(C)C)c1`, the Potency entry is “inactive”.

For the compound `CN(C)c1nc(Cc2ccc(NC(=O)c3ccc(C(F)(F)F)cc3)cc2)nc(N(C)C)c1CC(=O)O`, the Potency entry is “inactive”.

With `COc1cccc2nc(-c3cccs3)nc(NN3C(=O)C=C(C)C3=O)c12`, the Potency was 2.09 µM (active).

Take `COc1c(Cl)cc2c([nH]c3cnccc32)c1NC(=O)c1cccnc1C`: the Potency result is “inactive”.

With `CN(C)CC(C)(C)CNc1nn2c(-c3ccccc3)nnc2cc1C1CCC1`, the Potency is 10.5 µM (active).

Regarding `Cc1nc(N)ncc1-c1nc(N2CCOCC2)c2sc(C(C)(C)O)cc2n1`, the Potency was 0.0833 µM (active).

For `Cc1onc(-c2ccccc2Cl)c1C(=O)N[C@@H]1C(=O)N2[C@@H]1SC(C)(C)[C@@H]2C(=O)O`, the Potency entry is “inactive”.

For `CCOC(=O)C=C[C@H](C[C@@H]1CCNC1=O)NC(=O)[C@@H](CC(=O)[C@@H](NC(=O)c1cc(C)on1)C(C)C)Cc1ccc(F)cc1`, the Potency result was “inactive”.

With `CCOc1cc(N)c(Cl)cc1C(=O)NCC1CN(Cc2ccc(F)cc2)CCO1` (stereo not given), the Potency result was “inactive”.

For the compound `C=C(c1ccc(C(=O)O)cc1)c1cc2c(cc1C)C(C)(C)CCC2(C)C`, the Potency entry was “inactive”.

As for `Cc1cnc(Nc2ccc(CN3CCOCC3)cc2)nc1Nc1cccc(S(=O)(=O)NC(C)(C)C)c1`, the Potency is 2.96 µM (active).

Take `O=C(NCc1ccccc1)[C@H](Cc1ccccc1)NC(=O)[C@@H]1O[C@@H]1C(=O)NCCc1ccc(O)cc1`: the Potency entry was “inactive”.

Consider `CCC(=O)NCC[C@@H]1CCc2ccc3c(c21)CCO3`, for which the Potency entry is “inactive”.

Take `O=S(=O)(NCCNCC=Cc1ccc(Br)cc1)c1cccc2cnccc12`: the Potency entry was “inactive”.

Consider `COC(=O)Nc1nc2ccc(S(=O)c3ccccc3)cc2[nH]1` (stereo not given), for which the Potency is 7.43 µM (active).

Turning to `CCCCn1c(=O)n(Cc2ccccc2F)c(=O)c2[nH]c(Cc3ccc(NC(C)=O)cc3)nc21`, the Potency entry was “inactive”.

As to `CN(C)c1ccc2nc3ccc(=[N+](C)C)cc-3sc2c1`, the Potency is 5.26 µM (active).

Regarding `N=c1ccn2c(n1)O[C@H]1[C@@H](O)[C@@H](CO)O[C@H]12`, the Potency was 0.132 µM (active).

Regarding `COc1cc2nc(N(C)CCCNC(=O)C3CCCO3)nc(N)c2cc1OC` (stereo not given), the Potency result was “inactive”.

Consider `O=C(O)c1cc(=O)c2c(OCC(O)COc3cccc4oc(C(=O)O)cc(=O)c34)cccc2o1`, for which the Potency result was “inactive”.

As to `N#Cc1ccnc(N2C(=O)CC[C@H]2C(=O)N(c2cncc(F)c2)[C@H](C(=O)NC2CC(F)(F)C2)c2ccccc2Cl)c1`, the Potency was 1.48 µM (active).
